Source: PubChem (several laboratories)
Only some compounds are listed: those with a hit (about 2.3% of all), similar ones and a draw of the others.
PfM18AAP inh-1: PfM18AAP enzyme inhibition. recombinant PfM18AAP, H-Glu-NHMec fluorogenic cleavage. inhibition, % at 7.35 µM. 290,000 tested, 1.2% active;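 active = inhibition above the campaign mean inhibition over all tested compounds plus 3 SD, cut at about 28% in these data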
Kir21 inh: Kir2.1 (mouse) channel inhibition; P35561; HEK293-Kir2.1, FluxOR thallium flux fluorescence; hits give low values; B-score at 10 µM; 310,000 tested, 0.85% active;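 active = fluorescence ratio B-score at or below minus 3 SD of library scores, with starting-brightness B-score within 2 SD, cut at about -4.2 in these data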;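 also: channel flux triggered by added potassium and thallium sulfate stimulus; B-score of peak minus minimum fluorescence over baseline after thallium stimulus; more negative B-score means stronger Kir2.1 block with less thallium influx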
Target sequence (P35561 whole entry, looked up): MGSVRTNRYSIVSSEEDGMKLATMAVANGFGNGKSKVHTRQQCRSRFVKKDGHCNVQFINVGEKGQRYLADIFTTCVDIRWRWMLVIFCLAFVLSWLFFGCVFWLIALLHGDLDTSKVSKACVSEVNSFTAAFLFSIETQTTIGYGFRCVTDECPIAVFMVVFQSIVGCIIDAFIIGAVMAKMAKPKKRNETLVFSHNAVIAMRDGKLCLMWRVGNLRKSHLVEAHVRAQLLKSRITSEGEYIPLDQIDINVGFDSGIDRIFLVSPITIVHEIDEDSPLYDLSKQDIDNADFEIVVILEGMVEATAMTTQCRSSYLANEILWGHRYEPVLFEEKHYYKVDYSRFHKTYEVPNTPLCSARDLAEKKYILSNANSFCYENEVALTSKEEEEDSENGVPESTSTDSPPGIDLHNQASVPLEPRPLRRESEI
Rce1 inhib: inhibitors of yeast Ras-converting enzyme; 290,000 tested, 0.27% active; yeast membranes, quenched prenylated peptide cleavage fluorescence; calls only; AID 2563;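 active = fall in fluorescence gain of 50% or more versus controls, with final raw signal at or below 3038400; inconclusive = same 50% fall but final raw signal above 3038400; inactive = fall in fluorescence gain under 50%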
DNA FID counter: fluorescent intercalator displacement, NS3 helicase counter-screen; AID 1845; DNA fluorescent intercalator displacement, fluorescence; inhibition, % at 7.9 µM; 290,000 tested, 0.17% active; in the data active = inhibition above about 37%;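 also: higher means more ethidium bromide displaced from hairpin DNA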
PfM18AAP inh-2: PfM18AAP inhibition, confirmation; shares compounds with PfM18AAP inh-1; recombinant PfM18AAP, H-Glu-NHMec fluorogenic cleavage; inhibition, % at 7.35 µM; 2,400 tested, 28% active; AID 2170;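 active = mean inhibition over replicate wells above the hit cutoff set for the earlier primary screen, cut at about 29% in these data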
CTSL1 confirm: Cathepsin L (human) inhibition, confirmation; 2,400 tested, under 10 active; shares compounds with PfM18AAP inh-1; purified cathepsin L1, Z-Leu-Arg-MCA fluorescence; inhibition, % at 5.96 µM; AID 2178;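 active = average inhibition across replicates above the hit cutoff set in the earlier primary screen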
A number is an active result; - = inactive; ? = inconclusive; . = not tested or not shown; + = active, no number.

SMILES	PfM18AAP inh-1	Kir21 inh	Rce1 inhib	DNA FID counter	PfM18AAP inh-2	CTSL1 confirm
CC(C)(C)NC(=O)C(c1ccncc1)N(Cc1cccs1)C(=O)c1csnn1 (configuration not stated)	-	-	-	-	.	.
COCCn1c(SCC(=O)N2CCC(C)CC2)nc2c(c1=O)SCC2	-	-	-	-	.	.
CCCOc1ccc(/C=N/n2nnnc2N)cc1OC	-	-	-	-	.	.
Oc1ccc(-c2csc(Nc3ccccn3)n2)c(O)c1	34	-	.	-	-	-
Cc1cc(C)c2nc(NNC(=O)c3ccc(S(=O)(=O)N4CCc5ccccc5C4)cc3)sc2c1	36	-	-	-	-	-
COc1cc2c(cc1OC)CN(C(=O)/C=C/c1cccs1)CC2	-	-	-	-	.	.
COc1ccc(-c2cc(C(=O)O)nc3ccc4ccccc4c23)cc1OC	-	-	-	-	.	.
CN(c1ccccc1)c1ccc(/C=N/NC(=O)CC#N)cc1	36	-	+	-	-	-
COc1ccc(C(CNC(=O)Cc2cccs2)N(C)C)cc1 (configuration not stated)	-	-	-	-	.	.
Cc1nc2c(C)cccn2c1C(=O)N/N=C/c1ccccc1[N+](=O)[O-]	40	-	-	-	-	-
O=C(O)/C=C/c1ccc(OCc2cccc(F)c2)cc1	-	-	-	-	.	.
Cn1cc(P(=O)(N2CCOCC2)N2CCOCC2)cc1P(=S)(N1CCOCC1)N1CCOCC1	37.2	-	-	-	-	-
COc1ccc(C2C(C(C)=O)=C(C)N=c3s/c(=C\c4ccco4)c(=O)n32)c(OC)c1 (configuration not stated)	37	-	-	-	-	-
CCN=c1scc(C)n1/N=C/c1ccc(O)c(O)c1O	46	-	-	-	-	-
CS(=O)(=O)Nc1ccccc1C(=O)Nc1cc(Cl)cc(Cl)c1	-	-	-	-	.	.
Nc1c(C(=O)c2ccccc2)sc2nsc(SCCN3CCCC3)c12	35	-	-	-	-	-
CCNC(=S)NNc1nc(N2CCOCC2)nc(N2CCOCC2)n1	47	-	-	-	30	-
Nc1c(C(=O)c2ccc(Cl)cc2)sc2nsc(SCCN3CCOCC3)c12	34	-	-	-	-	-
Cc1ccc(C(=O)OCN2C(=O)c3ccccc3C2=O)c(O)c1	-	-	-	-	.	.
CN(C)C(CNC(=O)CSc1nc2ccccc2c(=O)n1Cc1ccco1)c1ccccc1 (configuration not stated)	.	-	-	.	.	.
O=C(NNc1cccc(Cl)n1)Nc1cccc(C(F)(F)F)c1	54	-	-	-	37	-
C=C(C)c1cccc(C(C)(C)NC(=O)NNC(=O)c2ccccc2O)c1	40	-	-	-	-	-
O=C(NCc1ccc(F)cc1)Nc1cccc(Cl)c1	-	-	-	-	.	.
CC(=O)O[C@]1(C(C)=O)CC[C@H]2[C@@H]3C=CC4=CC(=O)C=C[C@]4(C)[C@H]3CC[C@@]21C	-	-	-	-	.	.
CCCc1cc(=O)oc2c(CN3CCOCC3)c(O)ccc12	-	-	?	-	.	.
SMILES	PfM18AAP inh-1	Kir21 inh	Rce1 inhib	DNA FID counter	PfM18AAP inh-2	CTSL1 confirm
CCC(=O)/C=C1/Sc2ccccc2N1CC	54	-	-	-	-	-
CCOC(=O)c1c(NC(=O)OC)sc(C(=O)N(CC)CC)c1C	33	-	-	-	-	-
Clc1ccccc1-c1csc(Nc2cccnc2)n1	39	-	-	-	-	-
Cc1nn(CCC(N)=O)c2nc(-c3cccs3)cc(C(F)(F)F)c12	-	-	-	-	.	.
Cc1nnc(N/N=C/c2ccc(-c3ccc(Br)cc3)o2)n1N	51	-	-	-	-	-
COc1ccc(C(=O)NNC(=O)Nc2ccc(C)cc2)cc1	45.0	-	-	-	-	-
C=C(C)c1cccc(C(C)(C)NC(=O)Nc2ccc(C(C)=O)cc2)c1	-	-	-	-	.	.
CCc1ccc(-c2cc(C(=O)Nn3cnnc3)c3ccccc3n2)cc1	43	-	-	-	46	-
O=C(OCC1CCCN2CCCCC12)c1ccc2c(c1)OCO2 (configuration not stated)	35	-	-	-	-	-
CCN(CC)c1ccc([C@H]2[C@@H]3CCCC[C@]3(O)CCN2CC(=O)NCc2ccco2)cc1	-	-	-	-	.	.
OCC1(Cc2ccccc2F)CCCN(CC2CCCCC2)C1 (configuration not stated)	-	-	-	-	.	.
CCC(=O)NNc1nc2c(F)cc(F)cc2s1	44.2	-	-	-	-	-
COc1cc(/C=C/C(=O)OCC(=O)NCc2ccco2)ccc1O	.	-	-	.	.	.
